Potency and affinity values are given separately. Activity calls are given as the source filed them.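 The calls were made as follows: active = every repeat run showing a signal drop whose fitted half-maximal concentration is at most twice the top tested concentration; inconclusive = repeat runs disagree, or flat partial drop, or poor fit; inactive = the rest.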

This assay is described as follows: general mammalian cell viability loss – activator set, cherry-pick, cytotoxicity control for miR-122 modulator project, dose response (AID 720690). The conditions noted are these: HEK293T viability, CellTiter-Glo luminescence, 48 h; series mostly up to 26 µM.
For `O=C(c1cccnc1)N1C[C@H]2[C@@H](c3ccccc31)[C@H](CO)N2C(=O)Nc1ccccc1Cl`, the compound was called inactive.

`COCC(=O)N(C[C@H]1N[C@@H](CO)[C@@H]1c1ccc(C2=CCCC2)cc1)C(C)C`: the outcome was inactive.

Take `C[C@@H]1CN([C@H](C)CO)S(=O)(=O)c2ccc(-c3ccccc3)cc2O[C@@H]1CN(C)C(=O)c1ccc2c(c1)OCO2`: the compound was called inactive.

On to `COCC(=O)NC[C@@H]1[C@H](c2ccc(C3=CCCC3)cc2)[C@@H](CO)N1C(=O)C1CC1`, for which the outcome was inactive.
